# Laboratory results as given in PubChem BioAssay (NCI).
# Compounds without any hit were thinned out: in the full panel of roughly 83,000, 20% have a hit.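 Percent growth is the endpoint: 0 to 100 indicates growth inhibition (40 means 60% inhibition), 0 means no net growth, and negative values indicate cell death.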 A number with no mark means an inactive call. The source made the active and inactive calls. The calls were made as follows: active = growth percent below 10; inactive = the rest.
# Test system: MOLT-4 leukemia
# Assay: NCI-60 one-dose screen, 48 h (100 = growth as untreated, 0 = no growth, -100 = all killed)
# Details: 10 µM unless noted
row,SMILES,growth
1,NC(=O)c1c(NC(=O)c2ccc(Cl)cc2)sc2c1CCC(=O)C2,46.3%
2,Nc1c(C(=O)Nc2cccc3ncccc23)sc2nc3c(cc12)C(=O)CCC3,66.6%
3,CCOC(=O)c1cn2ncnc(Oc3ccc(NC(=O)NC4CC4)c(F)c3)c2c1C,104%
4,CCOC(=O)c1c2c(n3c1NCC3)-c1ccccc1C2=O,87.8%
5,CCCC(O)Cn1ncc(C(=O)OCC)c1NC(=O)NCc1cccc(F)c1 (stereo not given),70.6%
6,O=C(CCC(=O)c1nc2ncccc2[nH]1)NN1C(=O)CSC1c1ccc(Cl)cc1 (stereo not given),106%
7,COc1ccc2nc(Cl)c(/C=C/C(=O)c3ccc(NC(=O)CSc4nnc(-c5ccc(Cl)c(Cl)c5)n4-c4ccccc4)cc3)cc2c1,86.4%
8,CS(=O)(=O)Nc1cncc(-c2ccc3ncnc(Nc4ccc(F)c(Cl)c4)c3c2)c1,-22.8% (active)
9,Cc1ccc(-c2nc(C#N)c(S(=O)(=O)NCCO)o2)cc1,19.8%
10,O=C1OCC2=C1C(c1cccc(C(F)(F)F)c1)c1cc3c(cc1N2CCO)OCO3 (stereo not given),20%
11,Cc1[nH]c(C(=O)Nc2cccc(OC3CCNCC3)c2)c(Cl)c1Cl,41.5%
12,O=C1/C(=C/c2ccc(Br)cc2)COc2ccc(O)c(O)c21,-9.5% (active)
13,CCN1C(=S)N(CC)C2C1NC(=S)N2/N=C/C=C/c1ccccc1OC (stereo not given),17.7%
14,COc1cc(-c2nc3occn3c2-c2ccnc(NCCCNS(=O)(=O)c3ccccc3)n2)ccc1F,11%
15,O=C(O)c1cccc(N/C=C/C(=O)c2cc3cc(Br)ccc3oc2=O)c1,113%
16,N#Cc1c(Nc2ccc(F)cc2)n[nH]c1-c1cccs1,103%
17,COc1ccc(C2C(C#N)=C(N)Oc3c2sc2c(Br)cccc32)cc1 (stereo not given),12.1%
18,CCNc1nc(-c2ccc(F)cc2)c(C#N)c(=O)n1C,71.6%
19,CC12CCC(/C(=C/NNc3ccc([N+](=O)[O-])cc3[N+](=O)[O-])C1=O)C2(C)C (stereo not given),41.3%
20,S=c1[nH]c2cc(Cl)ccc2o1,63.1%

row,SMILES,growth
1,COc1cc2c3c(c1O)-c1ccccc1[C@@H]1OC(=O)N(CC2)[C@H]31,96.8%
2,CC(C)CSc1oc(-c2ccccc2)nc1S(=O)(=O)c1ccccc1,76.1%
3,C#CCOc1cccc(-c2ncc3cc(NC(=O)CCl)ccc3n2)c1,0.493% (active)
4,Cn1c(=O)c2c(nc(NC3=NS(=O)(=O)c4ccccc43)n2Cc2ccccc2)n(C)c1=O,106%
5,COc1cc2c(c(OC)c1OC)C(=O)CC(c1cccc(NC(=O)c3ccccc3Br)c1)O2 (stereo not given),69.6%
6,CC(C)(CO)N(CCO)CCO,104%
7,CC(=O)c1c(Nc2ccc(F)c(F)c2F)[nH]c2c(F)cc(F)cc2c1=O,-3.98% (active)
8,C#CCOc1ccc2ncnc(Nc3cccc(NC(=O)CCl)c3)c2c1,18.1%
9,COc1ccc(/C=C/C(=O)c2ccc(NC(=O)CSc3nnc(-c4cc(-c5ccccc5)nc5ccccc45)n3-c3ccccc3)cc2)cc1,80.2%
10,CCn1cc(C2=C(c3cn(C)c4ncccc34)C(=O)NC2=O)c2cccnc21,81.9%
11,NNC(=S)N/N=C/c1ccccn1,12%
12,Cc1ccc2nc(Cl)c(Cn3nnnc3SCc3ccccc3)cc2c1,97.8%
13,Clc1nn2c(Cn3cnc4c(NCc5ccccc5)ncnc43)nnc2c2ccccc12,26.5%
14,CN(C)c1ccc(/C=C2/C=C(c3ccccc3)OC2=O)cc1,49.7%
15,O=C(CN1C(=O)NC2NC(=O)NC21)N/N=C/c1ccc(Cl)cc1Cl (stereo not given),105%
16,COc1cccc(Nc2ccnc3[nH]c4ccc([N+](=O)[O-])cc4c23)c1,48.7%
17,COc1ccc(C/C(C)=C(/c2ccc(OCCN3CCCCCC3)cc2)c2ccc(OC(=O)NCc3ccccc3)cc2)cc1,41.2%
18,O=C(O)C1CN(c2cccc(Cl)c2)N(c2cccc(Cl)c2)C1=O (stereo not given),88.8%
19,CN(C)c1ccc(/C=C/C(=O)c2ccc(Nc3nc(Nc4ccc(F)cc4)nc(Nc4ccc(Cl)cc4)n3)cc2)cc1,-3.06% (active)
20,COC(=O)c1nc(-c2ccccc2)oc1S(=O)(=O)N1CCC(C(N)=O)CC1,1.95% (active)
